{
  "source": "PubChem BioAssay (Tox21)",
  "note": "Results filed as inconclusive are left out. Where a call stands in place of a potency, no number is given. The source made the active and inactive calls. Calls come from the whole dose curve; as a rule, active = well fitted cell-killing curve with a large enough effect in the repeat runs; inconclusive = weak or mixed curves, or effect the other way; inactive = flat fitted curve, though single readings scatter. Positions of bridges follow the written chain, without caps; N, C: chain ends. Non-standard residues stand in square brackets, D forms with d. Residues, ends and D or L forms follow the SMILES beside them. *: point of attachment. X2 = CC[C@H](C)CCCCC(=O)*; Dab = NCC[C@H](N)C(=O)O",
  "data": [
    {"test": "qHTS assay to identify small molecule that activate the aryl hydrocarbon receptor (AhR) signaling pathway - cell viability counter screen (AID 743086); note: nearly all actives have a fitted effect of over 45% in size; note: potency is the fitted concentration of half-maximal effect", "settings": "HepG2-AhR-luc viability, CellTiter-Fluor, 24 h; series mostly up to 70.3 µM", "from_the_text": "U.S. Tox21 Program National Center for Advancing Translational Sciences [NCATS] NIH Chemical Genomics Center [NCGC] U.S. Environmental Protection Agency [EPA] National Institutes of Environmental Health Sciences [NIEHS] National Toxicology Program [NTP] U.S. Food and Drug Administration [FDA] Tox21 Assay overview: The Aryl hydrocarbon Receptor (AhR), a member of the family of basic helix-loop-helix transcription factors, is crucial to adaptive responses to environmental changes. AhR mediates cellular responses to environmental pollutants such as aromatic hydrocarbons through induction of phase I and II enzymes but also interacts with other nuclear receptor signaling pathways A cell based HepG2-AhR-luc assay (HG2L7.5c1 cell line, developed by Dr. Michael S. Denison, University of California at Davis) was used to assess the activation of AhR. HepG2 (human hepatocellular carcinoma) cells were stably transfected with an Ah receptor-responsive firefly luciferase reporter gene plasmid containing 20 dioxin responsive elements and luciferase reporter gene. Increased luciferase activity can be used to identify the compounds that induce AhR activation. The cytotoxicity of the compounds screened against the HepG2-AhR-luc cell line was tested in parallel by measuring the cell viability using CellTiter-Fluor assay in the same wells.\nTox21 Assay Protocol Summary: 4000 cells in 5 uL/well were dispensed into white wall/solid bottom 1536-well plates using a Multidrop Combi (Thermo Fisher Scientific Inc., Waltham, MA) dispenser. After the assay plates were incubated at 37C for 5 h, 23 nL of compound or DMSO vehicle was transferred to the assay plates by a pintool station (Kalypsys, San Diego, CA). The plates were incubated at 37C for 24 hr. For cell viability measurement, 1 ul/well of CellTiter-Fluor reagent (Promega, Madison, WI) was added into the assay plates using a Flying Reagent Dispenser (FRD) (Aurora Discovery, CA),and then the assay plates were incubated at 37C for 30 min. The fluorescence intensity in the plates was measured using a ViewLux plate reader (PerkinElmer, Shelton, CT), followed by the addition of 4 uL of ONE-Glo Luciferase Assay reagent (Promega) using an FRD (Aurora Discovery). After the assay plates were incubated at room temperature for 30 min, luminescence intensity was measured using a ViewLux plate reader (Perkin Elmer).", "values": [
      {"smiles": "COC(=O)[C@@H](N)CS", "Potency": "inactive"},
      {"smiles": "CO[C@@H]1[C@@H](O[C@@H]2O[C@H](C)[C@@H](O[C@H]3C[C@@](C)(O)[C@@H](OC(=O)CC(C)C)[C@H](C)O3)[C@H](N(C)C)[C@H]2O)[C@@H](CC=O)C[C@@H](C)[C@@H](O)/C=C/C=C/C[C@@H](C)OC(=O)C[C@H]1O", "Potency": "inactive"},
      {"smiles": "COC(=O)CCC(=O)CN", "Potency": "inactive"},
      {"smiles": "CCCC(=O)N1CCCN(c2nc(N)c3cc(OC)c(OC)cc3n2)CC1", "Potency": "inactive"},
      {"smiles": "NCCC[C@H](N)C(=O)O", "Potency": "inactive"},
      {"smiles": "C[N@+]12CCCC[C@@H]1CCC(=C(c1cccs1)c1cccs1)C2", "Potency": "inactive"},
      {"smiles": "CCCCC(=O)O[C@H]1CC[C@H]2[C@@H]3CCc4cc(O)ccc4[C@H]3CC[C@]12C", "Potency": "inactive"},
      {"smiles": "CC(C)(C)NC[C@H](O)COc1ccccc1C1CCCC1", "Potency": "inactive"},
      {"smiles": "O=C(CCCN1CCC(n2c(=S)[nH]c3ccccc32)CC1)c1ccc(F)cc1", "Potency": "inactive"},
      {"smiles": "Cc1cc(C(=O)NNCc2ccccc2)no1", "Potency": "inactive"},
      {"smiles": "Cc1ccccc1OCC(O)CNCCOc1ccc(C(N)=O)cc1", "note": "(stereo not given)", "Potency": "inactive"},
      {"smiles": "CC(=C\\c1ccccc1)/C=C1/SC(=S)N(CC(=O)O)C1=O", "Potency": "inactive"},
      {"smiles": "O=C(O)CC/C=C\\CC[C@@H]1[C@@H](N2CCCCC2)[C@@H](O)C[C@@H]1OCc1ccc(-c2ccccc2)cc1", "Potency": "inactive"},
      {"smiles": "C[C@@](Cc1ccc(O)c(O)c1)(NN)C(=O)O", "Potency": "inactive"},
      {"smiles": "CCCCCCCCCCCCCCCC(=O)OC[C@@H](COP(=O)([O-])OCC[N+](C)(C)C)OC(=O)CCCCCCCCCCCCCCC", "Potency": "inactive"},
      {"smiles": "COc1ccc(CNCC(O)COc2ccc3[nH]c(=O)ccc3c2)cc1OC", "note": "(stereo not given)", "Potency": "inactive"},
      {"smiles": "CS(=O)(=O)NC(=O)CCC/C=C\\C[C@H]1C(=O)C[C@@H](O)[C@@H]1/C=C/[C@H](O)COc1ccccc1", "Potency": "inactive"},
      {"smiles": "S=C1SCN(Cc2ccccc2)CN1Cc1ccccc1", "Potency": "inactive"},
      {"smiles": "CC[C@@H](C(=O)O)[C@@H]1O[C@@H]([C@@H](C)[C@H](O)[C@H](C)C(=O)[C@H](CC)[C@H]2O[C@]3(C=C[C@@H](O)[C@]4(CC[C@@](C)([C@H]5CC[C@](O)(CC)[C@H](C)O5)O4)O3)[C@H](C)C[C@@H]2C)[C@@H](C)C[C@@H]1C", "Potency": "inactive"},
      {"smiles": "NC(=O)Oc1ccc(Cc2ccccc2)cc1", "Potency": "inactive"},
      {"smiles": "CCN(CC)c1ccc(C(=C2C=CC(=[N+](CC)CC)C=C2)c2ccccc2)cc1", "Potency": "5.96 µM (active)"},
      {"smiles": "Cc1ccccc1CNc1ncnc2c1ncn2[C@@H]1O[C@H](CO)[C@@H](O)[C@H]1O", "Potency": "inactive"},
      {"smiles": "CCCCCCCCCCCCCCCCCC[N+](C)(C)CCC[Si](OC)(OC)OC", "Potency": "inactive"},
      {"smiles": "OCCN1CCN(CC/C=C2/c3ccccc3Sc3ccc(Cl)cc32)CC1", "Potency": "inactive"},
      {"smiles": "CC(C)(CO)[C@@H](O)C(=O)NCCC(=O)NCCSSCCNC(=O)CCNC(=O)[C@H](O)C(C)(C)CO", "Potency": "inactive"},
      {"smiles": "Clc1cc(Cl)c(OCC#CI)cc1Cl", "Potency": "26.6 µM (active)"},
      {"smiles": "CC[C@H](C)CCCCC(=O)N[C@@H](CCN)C(=O)N[C@H](C(=O)N[C@@H](CCN)C(=O)N[C@H]1CCNC(=O)[C@H]([C@@H](C)O)NC(=O)[C@H](CCN)NC(=O)[C@H](CCN)NC(=O)[C@H](CC(C)C)NC(=O)[C@@H](CC(C)C)NC(=O)[C@H](CCN)NC1=O)[C@@H](C)O", "note": "(X2-[Dab]T[Dab][Dab][Dab][dL]L[Dab][Dab]T; lactam 4-C)", "Potency": "inactive"},
      {"smiles": "CN[C@@H]1[C@@H](O)[C@@H](O[C@@H]2[C@@H](O)[C@H](OC3OC(CN)=CCC3N)[C@@H](N)C[C@H]2N)OC[C@]1(C)O", "note": "(stereo not given in full)", "Potency": "inactive"},
      {"smiles": "CC(=O)N=c1sc(S(N)(=O)=O)nn1C", "Potency": "inactive"},
      {"smiles": "Cc1ccc(/C(=C\\CN2CCCC2)c2cccc(/C=C/C(=O)O)n2)cc1", "Potency": "inactive"},
      {"smiles": "CCCCC[C@H](O)/C=C/[C@@H]1[C@H]2C/C(=C/CCCC(=O)O)O[C@H]2C[C@H]1O", "Potency": "inactive"},
      {"smiles": "N[C@H](CCC(=O)O)C(=O)O", "Potency": "inactive"},
      {"smiles": "CN1CCCC(CN2c3ccccc3Sc3ccccc32)C1", "note": "(stereo not given)", "Potency": "inactive"},
      {"smiles": "CN=C1C=CC(=C(c2ccc(N(C)C)cc2)c2ccc(N(C)C)cc2)C=C1", "Potency": "6.68 µM (active)"},
      {"smiles": "C[C@@H]1C[C@H]2C3C[C@H](F)C4=CC(=O)C=CC4(C)[C@@]3(F)[C@@H](O)CC2(C)[C@@]1(O)C(=O)COC(=O)C(C)(C)C", "note": "(stereo not given in full)", "Potency": "inactive"},
      {"smiles": "Nc1nc2c(c(=O)[nH]1)N(C=O)C(CNc1ccc(C(=O)N[C@@H](CCC(=O)O)C(=O)O)cc1)CN2", "note": "(stereo not given in full)", "Potency": "inactive"},
      {"smiles": "CC[C@H](C)[C@@H]1NC(=O)[C@H](Cc2ccc(O)cc2)NC(=O)[C@@H](N)CSSC[C@@H](C(=O)N2CCC[C@H]2C(=O)N[C@@H](CC(C)C)C(=O)NCC(N)=O)NC(=O)[C@H](CC(N)=O)NC(=O)[C@H](CCC(N)=O)NC1=O", "Potency": "inactive"},
      {"smiles": "C=C1CC[C@@H]2[C@](C)(CO)[C@H](O)CC[C@@]2(C)[C@@H]1C/C=C1/C(=O)OC[C@H]1O", "Potency": "inactive"},
      {"smiles": "Cc1nnc(C(C)C)n1C1C[C@H]2CC[C@@H](C1)N2CC[C@H](NC(=O)C1CCC(F)(F)CC1)c1ccccc1", "note": "(stereo not given in full)", "Potency": "inactive"},
      {"smiles": "CC(C)[C@@H](C)/C=C/[C@@H](C)[C@H]1CC[C@H]2/C(=C/C=C3\\C[C@@H](O)CC[C@@H]3C)CCC[C@]12C", "Potency": "inactive"}
    ]}
  ]
}
